Source: PubChem
Only some compounds are listed: those with a hit (about 9.4% of all), similar ones and a draw of the others.
Pf growth 48h: inhibits P. falciparum growth in the first generation, 48 h | P. falciparum luciferase growth in erythrocytes, 48 h | Potency, µM (doses to about 28.7 µM), for the others: at the top dose activity change, negative = inhibition, usual class: inhibitors | 310,000 tested, 5.9% active | AID 504832; note: % is set by controls: 0 for no effect and ±100 for the full control effect
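Luciferase-expressing P. falciparum in infected erythrocytes (2% hematocrit, 0.1% parasitemia final) in RPMI 1640/0.5% Albumax were exposed to compound for 48 hours at 37 C, 5% CO2; growth read as luminescence.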
AMA1 RON2 block: disrupts binding of P. falciparum AMA1 to RON2 | AlphaScreen AMA1-biotinylated RON2 peptide binding | Potency, µM (series often up to 58.2 µM), for the others: at the top dose activity change, negative = inhibition, usual class: inhibitors | 360,000 tested, 0.2% active | AID 720542;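 note: 0% = vehicle wells and -100% = peptide control; nearly all actives have a fitted effect of over 45% in size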
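AMA1 (3D7) with his tag at 25 nM final met compounds first, then biotinylated RON2 peptide at 25 nM; detection used donor plus acceptor beads, 10 µg/mL apiece, read by AlphaScreen after 30 min at room temperature.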
Pf growth 96h: inhibits malaria parasite growth, 96 h. P. falciparum luciferase reporter growth, 96 h. 320,000 tested, 6.9% active. AID 504834. Potency, µM (series often up to 28.7 µM), for the others: at the highest dose activity change, negative = inhibition, most hits filed as inhibitors; note: % is set by controls: 0 for no effect and ±100 for the full control effect
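Erythrocytes infected with luciferase-expressing P. falciparum were dispensed at 2% hematocrit and 0.05% parasitemia (final), then incubated with compounds 96 hours at 37 C in 5% CO2. Luminescence after detection reagent addition reported growth.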
SARS PLpro yeast: SARS-CoV PLP inhibition in yeast | S. cerevisiae expressing SARS-CoV PLpro, growth rescue | Potency, µM (top dose mostly 32.9 µM), for inactives: at the highest dose activity, positive = growth rescue, usual class: activators | 330,000 tested, 0.19% active | AID 485353; calls by dose curve; note: 0% is about no effect; nearly all actives have a fitted effect of over 55% in size
Numbers without * were called inactive; i = inactive; ? = inconclusive; / = no result shown; ! = not confirmed by another sample; [ ] = remark or other dose. Unless noted, calls come from the whole dose curve; as a rule, active = well fitted curve in the direction sought with a large enough effect; inconclusive = small, poorly fitted or top-dose-only effect, or another doubt; inactive = no such curve, though single readings can be large; an effect the other way counts as inactive or inconclusive. Potency is the fitted concentration of half-maximal effect.

SMILES	Pf growth 48h	AMA1 RON2 block	Pf growth 96h	SARS PLpro yeast
COc1cccc(CN2CCCC(C(=O)c3ccc4c(c3)OCO4)C2)c1O (stereo not drawn)	?	-5%	-17%	-2%
COc1ccc(Cn2c(=O)[nH]c3cc(C(=O)N4CCN(Cc5ccccc5)CC4)ccc3c2=O)cc1	?	-22%	-2%	4%
Cc1ccccc1NC(=S)NC(=O)CCc1ccccc1	?	20%	?	16%
COc1cccc(CNn2c(-c3cccc(C)c3)nc3ccccc3c2=O)c1	/	-4%	9.3µM*	-18%
CCOC(=O)c1c(NC(=O)CCNCc2ccco2)sc2c1CCC2	0%	0%	23%	-5%
CC(=O)C1=C(C)N(Cc2ccccc2)C(=O)N[C@H]1c1ccco1	46%	-11%	23%	0%
Cc1ccc(C2N(C)c3ccccc3-c3nc4ccccc4n32)o1 (stereo not drawn)	/	12%	3.7µM*	-24%
CC(C)(C)C(=O)Cn1c(NCCCl)nc2ccccc21	2%	15%	?	2%
Cc1ccn2cc(-c3cccc(NC(=O)c4cccs4)c3)nc2c1	75%	-16%	?	-6%
O=[N+]([O-])c1ccc(N2CCN(Cc3ccccc3)CC2)c2c1no[n+]2[O-]	/	22µM*	/	/
CC1CCC(C(C)C)C(OC(=O)C[n+]2cc(-c3ccc(Cl)cc3)n3c2CCCCC3)C1 (stereo not drawn)	2.9µM*	-6%	2.9µM*	2%
CN(C(=O)COC(=O)c1ccc(Cl)c(S(=O)(=O)N2CCCCCC2)c1)C1CCS(=O)(=O)C1 (stereo not drawn)	/	-1%	/	3%
O=C(O)c1ccc(-n2cccn2)c([N+](=O)[O-])c1	8%	18%	4%	0%
C=CCn1c(SCC(=O)Nc2ccccc2)nc2scc(-c3cccs3)c2c1=O	/	-8%	-11%	0%
C=CCc1ccccc1OCC(=O)NNC(=S)NCc1ccccc1	37%	20%	10µM*	11%
O=C(c1ccco1)N1N=C(c2cccs2)CC1c1ccccc1O (stereo not drawn)	8.3µM*	0%	?	4%
COc1ccc(CN2C(=O)C(C)Nc3ncnc(N4CCN(c5ccccc5)CC4)c32)cc1 (stereo not drawn)	/	-9%	/	2%
CCOC(=O)c1c(NC(=O)CCN2CCOCC2)sc(C)c1-c1ccccc1	?	?	19%	0%
CCOC(=O)CSc1nnc([C@H](Cc2ccccc2)NC(=O)OC(C)(C)C)o1	?	61%	?	-1%
CN(C)/C=N/c1ncc(C(=O)c2ccc(Cl)cc2Cl)s1	?	3%	?	-4%
CC(CCc1ccccc1)NC(=O)CSc1ccccc1 (stereo not drawn)	-19%	3%[2.32 µM]	13µM*	-5%
COc1ccccc1-n1c2nc3ccccc3nc2c2c(=O)n(-c3cc(C)cc(C)c3)cnc21	13µM*	-5%	?	-28%
CCOC(=O)c1c(NC(=O)C(c2ccccc2)c2ccccc2)sc2c1C1CCN2CC1	2.1µM*	-29%	?	-9%
Cc1cccc(C)c1OCC(O)Cn1c2ccccc2c2ccccc21 (stereo not drawn)	10µM*	-15%	31%	-31%
O=c1cc(O)nc(SCc2ccccc2)n1-c1ccc(F)cc1	2.9µM*	-8%	?	5%
SMILES	Pf growth 48h	AMA1 RON2 block	Pf growth 96h	SARS PLpro yeast
CCCn1c(N)c(C(c2ccc(OC)cc2)N2CCN(c3ccccc3)CC2)c(=O)[nH]c1=O (stereo not drawn)	/	2%	?	-7%
Cc1cccc(-c2cc3nc(C)c(C)c(NCCCn4ccnc4)n3n2)c1	1.7µM*	-16%	?	-2%
COc1ccccc1NC(=O)C12CC3CC(C1)CC(c1ccc(C)cc1)(C3)C2	0.66µM*	18%	66%	-7%
NS(=O)(=O)c1ccc(CCNCc2cc(Br)ccc2OCc2ccccc2)cc1	13µM*	-11%	-18%	14%
Cc1ccc(S(=O)(=O)N2CCC(=O)N([C@H](CO)Cc3ccccc3)CC2)cc1	/	2%	/	/
Cc1cc(C(=O)Nc2cccc(C)c2C)n(-c2ccccc2)n1	30%	-3%	21%	1%
Cc1cc(N2CCC(C)CC2)nc2cccc(O)c12	/	-16%	12µM*	-9%
Cc1ccc(CN2C(=O)C(CC(C)C)Nc3ncnc(N4CCN(c5ccccc5)CC4)c32)cc1 (stereo not drawn)	/	-18%	/	2%
CCOc1cc(C#N)c(NC(=O)Cn2nnc3ccccc32)cc1OCC	6%	-8%	5.9µM*	1%
COc1cccc(N=Nc2ccc(O)c3ncccc23)c1	?	-46%	?	5%
CCn1c(C)nc([N+](=O)[O-])c1Sc1ccc(F)cc1	?	5%	10µM*	3%
CC(C)CC1Nc2ncnc(N3CCN(c4ccccc4)CC3)c2N(Cc2ccc(Cl)cc2)C1=O (stereo not drawn)	9.3µM*	-2%	9.3µM*	1%
Cc1ccc(SCC(=O)Nc2ccc3c(c2)C(=O)N(C)C3=O)cc1	40%	-2%	72%	-5%
COc1ccc(-c2nnc(SCC(=O)Nc3ccccc3OC)o2)cc1	175%	-20%	?	-17%
C=CCc1cc(Cl)ccc1OCCOCCNC(C)(C)C	13µM*	3%	3%	-1%
CCOP(=O)(NC12CC3CC(CC(C3)C1)C2)NC12CC3CC(CC(C3)C1)C2	3.7µM*	0%	2.9µM*	0%
O=C1CCC(C(=O)N2CCSCC2)CN1CCc1ccccc1 (stereo not drawn)	13%	1%	29%	2%
COc1cccc(Oc2cncnc2-c2ccc(OC)cc2O)c1	5.2µM*	-26%	80%	-28%
COc1ccc(CN(C)C(=O)c2cc(-c3ccccc3)nc3ccc(C)cc23)c(OC)c1OC	8.3µM*	-14%	?	-11%
O=C(O)c1ccccc1SC1CC(=O)N(c2ccccc2)C1=O (stereo not drawn)	-4%	-4%	2.1µM*	-80%
CC1CC(C)CN(CCCNC(=O)c2c(O)nc3ccccn3c2=O)C1 (stereo not drawn)	4.1µM*	-4%	?	4%
Clc1cccc(Cc2c(-c3ccco3)nc3ccc(Cl)cn23)c1	/	-21%	/	/
COc1ccccc1/C=N/NC(=O)CN(C1=NS(=O)(=O)c2ccccc21)c1ccccc1	1%	6%[11.6 µM]	0.15µM*	4%
Cc1cc(NS(=O)(=O)c2ccc(NC(=O)c3ccc([N+](=O)[O-])s3)cc2)nc(C)n1	/	-5%	/	2%
C[C@H]1CC[C@]2(OC1)O[C@@H]1C[C@@H]3[C@@H]4CC[C@H]5C[C@@H](O)CC[C@]5(C)[C@@H]4CC(=O)[C@@]3(C)[C@H]1[C@@H]2C	-7%[12.8 µM]	/	-1%[12.8 µM]	/
SMILES	Pf growth 48h	AMA1 RON2 block	Pf growth 96h	SARS PLpro yeast
C#Cc1ccc(CN2CCCC(C(=O)Nc3ccccc3Oc3cccnc3)C2)cc1 (stereo not drawn)	10µM*	-14%	-19%	0%
O=C(c1ccc(COc2ccc3ccccc3c2)o1)N1N=C(C(F)F)CC1(O)C(F)F (stereo not drawn)	-1%	15%	-10%[5.75 µM]	-5%
O=C(c1ccccc1NS(=O)(=O)c1cccs1)N1CCOCC1	1%	-9%	/	-3%
CCn1c(=O)c(C(=O)NCc2ccccn2)c(O)c2ccccc21	-16%	18%	12µM*	6%
CC1CC(C)CN(CCCNC(=O)c2cc3c(s2)-c2ccccc2OC3)C1 (stereo not drawn)	2.9µM*	6%	20%	9%
COc1cc(C(=O)OCC(=O)N2CCCCC2C)cc(NC(=O)c2cccs2)c1OC (stereo not drawn)	0.12µM*	24%	?	-2%
